# In PubChem BioAssay (NCATS):
# Results filed as inconclusive are left out. Activity calls are given as the source filed them. Calls come from the whole dose curve; as a rule, active = well fitted inhibition curve with a large enough effect; inconclusive = small, poorly fitted or top-dose-only effect; inactive = flat fitted curve, though single readings scatter. Where a SMILES comes first, the peptide text is derived from it. [ ]: non-standard residue; d: D form. ξ: configuration not given here. ξTyr(βOH) = NC(C(=O)O)C(O)c1ccc(O)cc1
# Biological target: Calcium and integrin-binding protein 1 (Homo sapiens) (UniProt Q99828)
# Assay: Primary qHTS for Identification of Calcium Integrin Binding Protein 1 (CIB1) Competitor (AID 1508620);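 note: GST tagged CIB1 binding a fluorescein labelled alphaIIb integrin peptide tracer; top concentration of the series differs between compounds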
# Details: CIB1-GST / FITC-alphaIIb peptide fluorescence polarization; series mostly up to 57.7 µM; activity change, negative = inhibition: at the top concentration
# How it was run: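 CIB1-GST (1 uM final) and compound incubated 15 min at room temperature before adding FITC-alphaIIb peptide tracer (100 nM final). Competition for binding read by fluorescence polarization (ex 480, em 540) after another 15 min at room temperature.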
# % is set by controls: 0 for no effect and ±100 for the full control effect.
# Sequence of Calcium and integrin-binding protein 1 (Homo sapiens) (Q99828 whole entry, looked up): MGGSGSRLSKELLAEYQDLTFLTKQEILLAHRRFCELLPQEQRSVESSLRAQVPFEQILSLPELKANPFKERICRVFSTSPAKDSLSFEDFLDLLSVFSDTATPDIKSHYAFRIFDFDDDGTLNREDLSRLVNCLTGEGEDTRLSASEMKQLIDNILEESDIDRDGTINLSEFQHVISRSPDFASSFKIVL
row,Compound,"activity change, negative = inhibition"
1,CC(C)c1ccc2c(c1)C(=O)CC1C(C)(C(=O)O)CCCC21C (stereo unspecified),-4.08% (inactive)
2,C=C(C(=O)O)[C@H]1C[C@]2(C)C(=O)CC[C@]23O[C@H]1C[C@@H]3C,-0.293% [at 114 µM] (inactive)
3,CC1(CO)CC(O)C2(C)CCC3(C)C(=CCC4C5(C=O)CCC(OC6OC(C(=O)O)C(O)C(O)C6OC6OC(C(=O)O)C(O)C(O)C6O)C(C)(C)C5CCC43C)C2C1 (stereo unspecified),-4.9% [at 30.2 µM] (inactive)
4,O=C(O)CC/C=C\C[C@H]1CO[C@@H](c2ccccc2Cl)O[C@H]1c1ccccc1O,-3.67% [at 114 µM] (inactive)
5,C=CC1(C)CC2CCC3C(C)(C(=O)O)CCCC3(C)C2=CC1=O (stereo unspecified),-0.857% (inactive)
6,C=C(C)[C@@]1(O)C[C@@]2(C)C(=CC1=O)CC[C@@H](O)[C@@H]2C,2.92% [at 114 µM] (inactive)
7,CC1(C)CC[C@]2(C(=O)O[C@@H]3O[C@H](CO)[C@@H](O)[C@H](O)[C@H]3O)CC[C@]3(C)C(=CCC4[C@@]5(C)C[C@@H](O)[C@H](O)[C@@](C)(CO)C5[C@H](O)C[C@]43C)C2C1 (stereo partly specified),3.88% [at 30.2 µM] (inactive)
8,Cc1ccc(-c2c(-c3nn(C)c4ncnc(N5CC[C@H](N6CCCCC6)C5)c34)cnn2C)cc1,-3.45% [at 114 µM] (inactive)
9,C=C1CC23CC(=O)C4C(CO)(CO)CCCC4(C)C2CCC1C3 (stereo unspecified),0.445% (inactive)
10,H-DPPDPDRFYGMM-NH2,0.336% [at 30.2 µM] (inactive)
11,CC(=O)O[C@H]1C[C@@H](O)C(C)(C)C2C[C@@H](OC(C)=O)[C@@]3(C)C4=CCC(C(CO)CC(O)C5OC5(C)C)[C@]4(C)CCC3[C@]21C (stereo partly specified),-8.68% [at 30.2 µM] (inactive)
12,COc1ccc(C(=O)CC(=O)O)c2c1C=CC(C)(C)O2,-1.25% [at 114 µM] (inactive)
13,C=C(CCO[C@@H]1O[C@H](CO)[C@@H](O)[C@H](O)[C@H]1O)C(=O)O,0.888% [at 114 µM] (inactive)
14,CC1(C)OC(=O)C=C[C@@]2(C)C1CC(=O)[C@]1(C)C2CC[C@@]2(C)[C@H](c3ccoc3)OC(=O)[C@H]3O[C@]321 (stereo partly specified),-3.45% (inactive)
15,C=C1CC[C@@H]2[C@](C)(CO)[C@H](O[C@@H]3O[C@H](CO)[C@@H](O)[C@H](O)[C@H]3O)CC[C@@]2(C)[C@@H]1C/C=C1/C(=O)OC[C@H]1O,-1.89% (inactive)
16,C=C1CCC2C(C)(C)CCC[C@]2(C)[C@H]1CC/C(C)=C/C(=O)O (stereo partly specified),-8.93% [at 114 µM] (inactive)

row,Compound,"activity change, negative = inhibition"
1,C[C@@H]1C[C@@H](O)[C@@]2(CO)C(CO)=CCC[C@@H]2[C@@]12C[C@@H](c1ccoc1)OC2=O,-9.36% (inactive)
2,COC(=O)C1=CO[C@@H](O[C@@H]2O[C@H](CO)[C@@H](O)[C@H](O)[C@H]2O)/C(=C\CO)[C@@H]1CC(=O)OCCc1ccc(O)cc1,5.39% (inactive)
3,CC1CC(=O)[C@]2(O)C(C(=O)OCCc3ccc(O)c(O)c3)=CO[C@@H](O[C@@H]3O[C@H](CO)[C@@H](O)[C@H](O)[C@H]3O)[C@H]12 (stereo partly specified),4.99% (inactive)
4,O=C(/C=C/c1ccccc1)O[C@@H]1[C@@H](CO)O[C@@](CO)(O[C@H]2O[C@H](CO)[C@@H](O)[C@H](O)[C@H]2O)[C@H]1O,1.02% (inactive)
5,C=C(C(=O)O)[C@@H]1CC[C@@]2(C)CC[C@@H](O)C(=C)C2C1 (stereo partly specified),-7.13% [at 114 µM] (inactive)
6,C/C=C(/C)C(=O)O[C@@H]1C[C@@H](OC(=O)/C(C)=C\C)[C@@]2(C)C3C(=O)C=C(C)C2C3C1(C)C,3.06% (inactive)
7,CC(=O)c1ccc(O[C@@H]2O[C@H](CO[C@@H]3OC[C@@H](O)[C@H](O)[C@H]3O)[C@@H](O)[C@H](O)[C@H]2O)cc1,3.92% (inactive)
8,C=C(C(=O)O)C1CC(OC(=O)CC(C)CC)C2(C)CCCC(=C)C2C1 (stereo unspecified),-7.17% (inactive)
9,CC1(C)CC[C@]2(C(=O)O[C@@H]3O[C@H](CO)[C@@H](O)[C@H](O)[C@H]3O)CC[C@]3(C)C(=CCC4[C@@]5(C)C[C@H](O)[C@H](O[C@@H]6OC[C@@H](O)[C@H](O)[C@H]6O)[C@@](C)(CO)C5CC[C@]43C)C2C1 (stereo partly specified),-4.12% [at 30.2 µM] (inactive)
10,CC(C)C1NC(=O)CNC(=O)C2CCCN2C(=O)C(Cc2c[nH]c3ccccc23)NC(=O)CNC(=O)C(C(O)c2ccc(O)cc2)NC(=O)CNC1=O (stereo unspecified) (cyclo(G[ξTyr(βOH)]GWPGV); configuration not given here),-6.08% [at 30.2 µM] (inactive)
11,CC1CCC2C(C)(C)[C@H](O)CC[C@]2(C)C12Cc1c(O)cc3c(c1O2)CN(C(CCC(=O)O)C(=O)O)C3=O (stereo partly specified),3.35% (inactive)
12,COc1cc(/C=C/C(=O)OCC2OC(OC3(CO)OC(CO)C(O)C3O)C(O)C(O)C2O)ccc1O (stereo unspecified),4.46% (inactive)
13,O=C(O)c1cccc(C(=O)CCC2OC(n3cnc4c(=O)[nH]cnc43)C(O)C2O)c1 (stereo unspecified),0.704% (inactive)
14,CC(O)C1NC(=O)C2CCCN2C1=O (stereo unspecified),4.24% [at 228 µM] (inactive)
15,CC(C)C1NC(=O)CNC(=O)C2CCCN2C(=O)C(Cc2c[nH]c3ccccc23)NC(=O)CNC(=O)C(Cc2ccc(O)cc2)NC(=O)CNC1=O (stereo unspecified) (cyclo(GVGYGWP); configuration not given here),-2% [at 30.2 µM] (inactive)
